Test results published in ChEMBL document CHEMBL1961873, “Compounds: GSK PKIS; Assays: Nanosyn kinase panel” (2012).

Tests used:
[1] = molecular target: Tyrosine-protein kinase CSK (Homo sapiens) (UniProt P41240); settings: at 1 µM;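 also: each value is an averaged inhibition reading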
[2] = molecular target: T1, Discoidin domain-containing receptor 2 (Homo sapiens) (UniProt Q16832); settings: at 0.1 µM
T1 sequence (whole entry): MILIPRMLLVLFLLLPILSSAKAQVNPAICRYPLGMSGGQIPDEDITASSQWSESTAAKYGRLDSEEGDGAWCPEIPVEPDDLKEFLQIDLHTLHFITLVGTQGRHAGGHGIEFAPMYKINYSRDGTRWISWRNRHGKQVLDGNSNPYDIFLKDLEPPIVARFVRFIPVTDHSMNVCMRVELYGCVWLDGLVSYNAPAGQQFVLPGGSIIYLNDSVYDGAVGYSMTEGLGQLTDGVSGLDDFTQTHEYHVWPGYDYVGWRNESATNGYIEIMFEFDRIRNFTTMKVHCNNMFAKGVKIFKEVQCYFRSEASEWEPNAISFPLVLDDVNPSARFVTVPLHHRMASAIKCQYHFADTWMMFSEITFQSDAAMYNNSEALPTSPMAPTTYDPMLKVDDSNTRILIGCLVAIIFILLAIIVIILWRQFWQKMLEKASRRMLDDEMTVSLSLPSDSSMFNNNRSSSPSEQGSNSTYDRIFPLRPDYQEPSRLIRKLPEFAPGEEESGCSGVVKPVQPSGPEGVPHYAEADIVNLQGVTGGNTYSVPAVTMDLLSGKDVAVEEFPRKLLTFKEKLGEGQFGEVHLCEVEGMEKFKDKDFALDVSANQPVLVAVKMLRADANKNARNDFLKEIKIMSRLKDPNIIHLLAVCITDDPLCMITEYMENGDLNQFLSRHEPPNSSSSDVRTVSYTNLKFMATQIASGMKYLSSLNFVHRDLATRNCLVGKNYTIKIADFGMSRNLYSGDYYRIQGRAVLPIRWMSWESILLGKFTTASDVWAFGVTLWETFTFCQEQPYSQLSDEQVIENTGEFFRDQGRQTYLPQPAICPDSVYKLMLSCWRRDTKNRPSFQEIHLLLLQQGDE

[3] = molecular target: T1, Discoidin domain-containing receptor 2 (Homo sapiens); settings: at 1 µM
[4] = molecular target: Epidermal growth factor receptor (Homo sapiens) (UniProt P00533); settings: at 0.1 µM
[5] = molecular target: Epidermal growth factor receptor (Homo sapiens) (UniProt P00533); settings: at 1 µM
[6] = test system: Epidermal growth factor receptor (Homo sapiens), P00533 [L858R]; settings: at 0.1 µM
[7] = test system: Epidermal growth factor receptor (Homo sapiens), P00533 [L858R]; settings: at 1 µM
[8] = test system: Epidermal growth factor receptor (Homo sapiens), P00533 [L861Q]; settings: at 0.1 µM
[9] = test system: Epidermal growth factor receptor (Homo sapiens), P00533 [L861Q]; settings: at 1 µM
[10] = test system: Epidermal growth factor receptor (Homo sapiens), P00533 [T790M]; settings: at 0.1 µM
[11] = test system: Epidermal growth factor receptor (Homo sapiens), P00533 [T790M]; settings: at 1 µM
[12] = test system: Epidermal growth factor receptor (Homo sapiens), P00533 [L858R,T790M]; settings: at 0.1 µM
[13] = test system: Epidermal growth factor receptor (Homo sapiens), P00533 [L858R,T790M]; settings: at 1 µM
[14] = molecular target: Ephrin type-A receptor 2 (Homo sapiens) (UniProt P29317); settings: at 0.1 µM
[15] = molecular target: Ephrin type-A receptor 2 (Homo sapiens) (UniProt P29317); settings: at 1 µM
[16] = molecular target: T2, Ephrin type-A receptor 3 (Homo sapiens) (UniProt P29320); settings: at 0.1 µM
T2 sequence (whole entry): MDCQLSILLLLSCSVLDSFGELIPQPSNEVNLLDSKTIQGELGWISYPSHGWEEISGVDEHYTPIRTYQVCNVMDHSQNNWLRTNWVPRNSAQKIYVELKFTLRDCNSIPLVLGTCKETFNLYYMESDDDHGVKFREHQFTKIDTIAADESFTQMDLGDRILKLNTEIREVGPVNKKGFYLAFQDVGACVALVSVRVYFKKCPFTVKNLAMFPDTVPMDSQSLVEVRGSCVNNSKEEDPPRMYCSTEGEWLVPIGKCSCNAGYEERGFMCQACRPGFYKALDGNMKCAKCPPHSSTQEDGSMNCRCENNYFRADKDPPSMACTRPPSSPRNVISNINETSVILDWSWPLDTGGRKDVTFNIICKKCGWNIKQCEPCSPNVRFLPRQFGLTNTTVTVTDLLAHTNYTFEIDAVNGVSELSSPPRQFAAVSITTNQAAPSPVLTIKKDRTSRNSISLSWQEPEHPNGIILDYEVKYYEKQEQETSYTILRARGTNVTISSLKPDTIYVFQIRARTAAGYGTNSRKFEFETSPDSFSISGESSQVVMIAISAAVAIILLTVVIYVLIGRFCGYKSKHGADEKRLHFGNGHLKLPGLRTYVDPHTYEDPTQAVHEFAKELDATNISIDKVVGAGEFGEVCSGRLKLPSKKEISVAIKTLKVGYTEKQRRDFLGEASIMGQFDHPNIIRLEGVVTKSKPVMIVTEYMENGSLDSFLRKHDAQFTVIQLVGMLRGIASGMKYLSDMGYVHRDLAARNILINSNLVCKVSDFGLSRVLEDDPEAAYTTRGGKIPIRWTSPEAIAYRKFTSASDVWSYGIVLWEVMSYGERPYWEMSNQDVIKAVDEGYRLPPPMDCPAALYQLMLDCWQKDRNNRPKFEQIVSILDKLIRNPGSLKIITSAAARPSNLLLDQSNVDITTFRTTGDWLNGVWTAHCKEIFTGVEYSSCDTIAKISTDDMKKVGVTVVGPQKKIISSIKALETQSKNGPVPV

[17] = molecular target: T2, Ephrin type-A receptor 3 (Homo sapiens); settings: at 1 µM
[18] = molecular target: Ephrin type-A receptor 4 (Homo sapiens) (UniProt P54764); settings: at 0.1 µM
[19] = molecular target: Ephrin type-A receptor 4 (Homo sapiens) (UniProt P54764); settings: at 1 µM
[20] = molecular target: T3, Ephrin type-B receptor 2 (Homo sapiens) (UniProt P29323); settings: at 0.1 µM;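 also: reported as mean inhibition of EPHB2, from the GSK PKIS dataset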
T3 sequence (whole entry): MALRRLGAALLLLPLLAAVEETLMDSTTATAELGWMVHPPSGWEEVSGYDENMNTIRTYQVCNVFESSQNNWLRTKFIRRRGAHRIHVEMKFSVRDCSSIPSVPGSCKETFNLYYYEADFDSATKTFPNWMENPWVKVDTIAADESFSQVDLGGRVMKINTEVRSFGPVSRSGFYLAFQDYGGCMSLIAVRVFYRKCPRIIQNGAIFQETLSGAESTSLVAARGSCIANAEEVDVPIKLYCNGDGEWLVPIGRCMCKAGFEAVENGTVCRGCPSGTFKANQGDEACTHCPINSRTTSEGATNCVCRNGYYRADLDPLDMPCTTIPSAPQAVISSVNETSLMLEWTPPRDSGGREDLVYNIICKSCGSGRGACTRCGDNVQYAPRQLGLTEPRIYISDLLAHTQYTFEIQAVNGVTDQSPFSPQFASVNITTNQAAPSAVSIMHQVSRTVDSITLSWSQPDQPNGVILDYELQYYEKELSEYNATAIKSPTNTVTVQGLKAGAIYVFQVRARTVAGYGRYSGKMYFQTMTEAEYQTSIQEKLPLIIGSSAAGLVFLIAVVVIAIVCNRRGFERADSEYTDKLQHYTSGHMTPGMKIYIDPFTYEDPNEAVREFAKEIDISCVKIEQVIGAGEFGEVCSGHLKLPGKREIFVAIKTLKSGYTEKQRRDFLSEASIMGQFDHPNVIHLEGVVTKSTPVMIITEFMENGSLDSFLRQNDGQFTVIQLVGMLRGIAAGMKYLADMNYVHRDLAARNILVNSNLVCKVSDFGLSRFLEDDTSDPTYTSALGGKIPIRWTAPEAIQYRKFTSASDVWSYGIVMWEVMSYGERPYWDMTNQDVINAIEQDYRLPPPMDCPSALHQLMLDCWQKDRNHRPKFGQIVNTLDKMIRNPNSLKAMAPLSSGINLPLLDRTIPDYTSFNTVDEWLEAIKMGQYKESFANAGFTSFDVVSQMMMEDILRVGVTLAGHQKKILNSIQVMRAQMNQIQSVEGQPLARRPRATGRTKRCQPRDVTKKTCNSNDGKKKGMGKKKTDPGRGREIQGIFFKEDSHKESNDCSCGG

Chain of Epidermal growth factor receptor (Homo sapiens), P00533 [L858R] (P00533 whole entry L858R): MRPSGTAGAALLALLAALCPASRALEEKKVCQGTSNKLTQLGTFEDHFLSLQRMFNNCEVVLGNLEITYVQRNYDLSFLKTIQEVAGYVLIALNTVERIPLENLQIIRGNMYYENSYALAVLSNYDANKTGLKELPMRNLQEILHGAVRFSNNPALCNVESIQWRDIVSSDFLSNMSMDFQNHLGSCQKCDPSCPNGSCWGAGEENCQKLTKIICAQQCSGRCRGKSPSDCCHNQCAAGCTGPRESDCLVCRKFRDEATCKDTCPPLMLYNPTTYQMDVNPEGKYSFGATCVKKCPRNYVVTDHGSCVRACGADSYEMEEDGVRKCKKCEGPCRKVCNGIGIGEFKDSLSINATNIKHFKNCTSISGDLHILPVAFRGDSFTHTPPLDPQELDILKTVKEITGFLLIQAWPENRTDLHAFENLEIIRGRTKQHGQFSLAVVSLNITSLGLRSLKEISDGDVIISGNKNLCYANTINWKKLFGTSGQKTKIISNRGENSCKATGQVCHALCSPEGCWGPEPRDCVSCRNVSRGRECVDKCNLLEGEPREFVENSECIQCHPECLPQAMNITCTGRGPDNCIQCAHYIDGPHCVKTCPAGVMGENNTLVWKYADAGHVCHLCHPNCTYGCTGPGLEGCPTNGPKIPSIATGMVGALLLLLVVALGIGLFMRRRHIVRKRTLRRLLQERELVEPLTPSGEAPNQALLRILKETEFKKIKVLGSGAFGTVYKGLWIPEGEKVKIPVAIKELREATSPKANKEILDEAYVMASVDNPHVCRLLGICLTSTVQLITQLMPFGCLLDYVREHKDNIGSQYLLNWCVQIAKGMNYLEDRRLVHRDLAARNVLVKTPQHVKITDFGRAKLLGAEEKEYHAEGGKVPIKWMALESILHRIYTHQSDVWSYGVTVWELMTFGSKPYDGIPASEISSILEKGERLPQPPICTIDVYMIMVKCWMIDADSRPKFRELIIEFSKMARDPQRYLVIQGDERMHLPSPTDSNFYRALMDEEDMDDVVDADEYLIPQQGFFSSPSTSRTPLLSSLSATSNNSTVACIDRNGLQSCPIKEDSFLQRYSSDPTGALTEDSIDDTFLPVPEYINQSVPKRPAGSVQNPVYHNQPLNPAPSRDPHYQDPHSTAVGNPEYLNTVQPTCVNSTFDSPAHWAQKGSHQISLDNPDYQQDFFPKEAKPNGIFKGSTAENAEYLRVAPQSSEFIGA
Chain of Epidermal growth factor receptor (Homo sapiens) (P00533 whole entry): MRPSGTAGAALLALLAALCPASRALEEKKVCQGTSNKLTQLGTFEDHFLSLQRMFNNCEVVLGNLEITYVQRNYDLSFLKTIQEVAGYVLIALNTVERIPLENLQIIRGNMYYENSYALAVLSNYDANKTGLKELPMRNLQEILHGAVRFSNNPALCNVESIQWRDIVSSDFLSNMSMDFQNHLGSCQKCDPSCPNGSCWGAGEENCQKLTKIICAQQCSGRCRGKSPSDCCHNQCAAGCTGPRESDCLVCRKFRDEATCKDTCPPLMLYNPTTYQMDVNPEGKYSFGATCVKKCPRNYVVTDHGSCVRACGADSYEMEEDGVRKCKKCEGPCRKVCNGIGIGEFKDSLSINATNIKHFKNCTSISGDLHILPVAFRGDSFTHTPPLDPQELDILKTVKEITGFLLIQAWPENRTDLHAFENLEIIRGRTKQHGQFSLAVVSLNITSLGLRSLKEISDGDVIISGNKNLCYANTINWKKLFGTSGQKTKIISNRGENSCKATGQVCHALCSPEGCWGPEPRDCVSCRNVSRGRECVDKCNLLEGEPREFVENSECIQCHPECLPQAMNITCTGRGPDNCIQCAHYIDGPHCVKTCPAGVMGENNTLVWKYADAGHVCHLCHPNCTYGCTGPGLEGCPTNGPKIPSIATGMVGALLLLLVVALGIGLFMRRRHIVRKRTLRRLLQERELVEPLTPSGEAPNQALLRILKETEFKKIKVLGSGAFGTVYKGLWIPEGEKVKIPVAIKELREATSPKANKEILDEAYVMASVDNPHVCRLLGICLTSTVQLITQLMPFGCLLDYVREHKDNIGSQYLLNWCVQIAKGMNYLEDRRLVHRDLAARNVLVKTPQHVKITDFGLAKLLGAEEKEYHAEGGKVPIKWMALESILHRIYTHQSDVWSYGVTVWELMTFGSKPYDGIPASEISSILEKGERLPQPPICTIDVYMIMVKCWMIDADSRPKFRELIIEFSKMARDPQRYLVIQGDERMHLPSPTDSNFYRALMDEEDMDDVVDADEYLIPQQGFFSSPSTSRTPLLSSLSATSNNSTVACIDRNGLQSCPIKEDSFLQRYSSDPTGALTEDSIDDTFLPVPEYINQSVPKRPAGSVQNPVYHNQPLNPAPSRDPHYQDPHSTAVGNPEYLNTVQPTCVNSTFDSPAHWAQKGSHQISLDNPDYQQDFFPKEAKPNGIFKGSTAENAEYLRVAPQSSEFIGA
Chain of Tyrosine-protein kinase CSK (Homo sapiens) (P41240 2-450 limits assumed): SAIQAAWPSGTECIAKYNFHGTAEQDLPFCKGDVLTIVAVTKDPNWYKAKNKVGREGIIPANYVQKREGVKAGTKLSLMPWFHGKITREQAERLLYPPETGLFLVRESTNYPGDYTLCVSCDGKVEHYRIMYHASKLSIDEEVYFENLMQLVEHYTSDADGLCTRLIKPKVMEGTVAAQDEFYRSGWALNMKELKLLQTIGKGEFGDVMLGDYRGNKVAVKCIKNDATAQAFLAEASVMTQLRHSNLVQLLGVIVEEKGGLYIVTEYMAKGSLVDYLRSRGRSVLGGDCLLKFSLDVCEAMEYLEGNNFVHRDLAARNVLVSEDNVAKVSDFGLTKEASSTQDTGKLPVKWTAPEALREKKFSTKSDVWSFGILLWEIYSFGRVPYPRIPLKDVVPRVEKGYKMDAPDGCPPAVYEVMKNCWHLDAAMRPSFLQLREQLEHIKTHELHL
Chain of Epidermal growth factor receptor (Homo sapiens), P00533 [L858R,T790M] (P00533 whole entry T790M/L858R, looked up): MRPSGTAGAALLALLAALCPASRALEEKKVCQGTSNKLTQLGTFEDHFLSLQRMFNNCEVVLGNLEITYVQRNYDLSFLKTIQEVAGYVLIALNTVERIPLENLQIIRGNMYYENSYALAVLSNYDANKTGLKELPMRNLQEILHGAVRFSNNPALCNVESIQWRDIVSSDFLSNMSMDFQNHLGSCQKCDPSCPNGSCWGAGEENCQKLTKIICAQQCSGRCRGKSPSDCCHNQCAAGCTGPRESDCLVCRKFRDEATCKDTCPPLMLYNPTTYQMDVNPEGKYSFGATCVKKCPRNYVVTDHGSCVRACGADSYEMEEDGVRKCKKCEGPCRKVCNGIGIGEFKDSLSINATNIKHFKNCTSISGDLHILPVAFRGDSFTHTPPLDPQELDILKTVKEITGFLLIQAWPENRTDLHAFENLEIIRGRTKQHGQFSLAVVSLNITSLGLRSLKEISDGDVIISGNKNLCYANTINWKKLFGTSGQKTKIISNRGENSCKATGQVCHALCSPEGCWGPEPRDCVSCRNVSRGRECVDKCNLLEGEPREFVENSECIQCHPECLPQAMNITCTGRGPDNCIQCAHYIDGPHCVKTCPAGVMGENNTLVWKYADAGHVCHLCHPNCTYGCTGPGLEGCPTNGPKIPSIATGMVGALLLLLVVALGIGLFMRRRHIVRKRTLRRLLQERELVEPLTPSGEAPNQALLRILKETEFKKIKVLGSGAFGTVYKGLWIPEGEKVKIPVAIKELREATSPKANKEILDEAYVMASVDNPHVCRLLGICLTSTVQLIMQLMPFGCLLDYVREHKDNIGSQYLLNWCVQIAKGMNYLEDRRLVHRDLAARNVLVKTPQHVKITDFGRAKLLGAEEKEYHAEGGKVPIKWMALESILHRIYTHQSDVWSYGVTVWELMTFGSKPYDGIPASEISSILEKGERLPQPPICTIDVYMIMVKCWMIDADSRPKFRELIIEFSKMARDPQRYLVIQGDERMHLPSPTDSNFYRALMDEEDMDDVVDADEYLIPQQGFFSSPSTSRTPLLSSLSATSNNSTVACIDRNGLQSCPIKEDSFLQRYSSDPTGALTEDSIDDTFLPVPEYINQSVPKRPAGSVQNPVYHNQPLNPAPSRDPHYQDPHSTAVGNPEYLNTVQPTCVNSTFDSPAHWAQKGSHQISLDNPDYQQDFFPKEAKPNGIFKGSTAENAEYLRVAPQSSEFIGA
Chain of Ephrin type-A receptor 4 (Homo sapiens) (P54764 whole entry): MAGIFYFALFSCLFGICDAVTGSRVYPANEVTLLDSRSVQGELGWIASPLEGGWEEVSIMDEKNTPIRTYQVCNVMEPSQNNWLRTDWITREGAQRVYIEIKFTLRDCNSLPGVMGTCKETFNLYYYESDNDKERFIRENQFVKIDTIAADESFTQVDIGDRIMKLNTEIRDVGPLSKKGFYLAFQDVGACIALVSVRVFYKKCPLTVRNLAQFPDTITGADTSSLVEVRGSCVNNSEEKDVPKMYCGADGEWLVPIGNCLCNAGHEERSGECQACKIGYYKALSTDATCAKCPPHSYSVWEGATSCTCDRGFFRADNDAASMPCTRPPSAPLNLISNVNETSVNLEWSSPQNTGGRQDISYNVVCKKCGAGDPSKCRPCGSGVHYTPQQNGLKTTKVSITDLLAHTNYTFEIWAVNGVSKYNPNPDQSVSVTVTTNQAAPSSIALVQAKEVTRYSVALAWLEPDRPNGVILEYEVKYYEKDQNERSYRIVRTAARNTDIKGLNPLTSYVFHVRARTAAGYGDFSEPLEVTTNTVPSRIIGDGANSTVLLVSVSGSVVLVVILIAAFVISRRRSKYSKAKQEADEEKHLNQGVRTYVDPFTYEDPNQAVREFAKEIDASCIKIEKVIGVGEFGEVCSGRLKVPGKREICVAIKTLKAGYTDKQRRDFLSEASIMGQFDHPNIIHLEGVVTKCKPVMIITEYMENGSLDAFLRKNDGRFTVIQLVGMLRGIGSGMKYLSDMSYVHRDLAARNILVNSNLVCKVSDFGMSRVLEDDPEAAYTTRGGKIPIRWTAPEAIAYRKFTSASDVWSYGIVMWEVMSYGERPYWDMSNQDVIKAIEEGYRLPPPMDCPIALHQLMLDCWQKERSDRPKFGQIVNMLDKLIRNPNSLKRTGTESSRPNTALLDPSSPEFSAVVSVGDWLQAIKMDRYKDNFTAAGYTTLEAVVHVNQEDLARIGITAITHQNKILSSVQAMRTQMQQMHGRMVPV

SMILES | inhibition [1] [%] | inhibition [2] [%] | inhibition [3] [%] | inhibition [4] [%] | inhibition [5] [%] | inhibition [6] [%] | inhibition [7] [%] | inhibition [8] [%] | inhibition [9] [%] | inhibition [10] [%] | inhibition [11] [%] | inhibition [12] [%] | inhibition [13] [%] | inhibition [14] [%] | inhibition [15] [%] | inhibition [16] [%] | inhibition [17] [%] | inhibition [18] [%] | inhibition [19] [%] | inhibition [20] [%]
Nc1nc(-c2ccc(F)cc2)c(-c2ccc3ncccc3n2)s1 | 5.38 | 0.01 | -5.99 | 2.98 | 21.7 | 13.1 | 60.5 | 6.11 | 22.4 | 1.84 | 5.63 | 4.54 | 14.7 | 0.69 | 0.59 | 5.86 | 6.22 | 9.7 | 14.6 | 9.15
COc1cc(/C=N/Nc2ncnc3[nH]ncc23)ccc1O | 24.9 | 1.42 | 2.31 | 2.77 | 8.71 | 4.32 | 7.89 | 2.91 | 4.72 | 1.39 | 4.2 | -0.56 | 5.5 | 6.02 | 21 | 5.55 | 16.5 | 14.9 | 55.3 | 11.7
CN(C)CCOc1ccc(-c2nc(-c3ccncc3)c(-c3ccc4c(c3)CC/C4=N\O)[nH]2)cc1 | 2.75 | 1.41 | 0.64 | 2.89 | 2.4 | 5 | 9.64 | 2.57 | 8.13 | 2.18 | 2.29 | 2.36 | 6.66 | 1.49 | 0.74 | 2.42 | 3.57 | 6.96 | 9.28 | 5.22
CC1=C(C(=O)Nc2cc(Cl)c3[nH]ncc3c2)C(c2ccc(C(F)(F)F)cc2)CC(=O)N1 (stereo not given) | 2.47 | 1.75 | 1.35 | -1.31 | 5.03 | 2.16 | 7.45 | 2.03 | 2.45 | 1.57 | 4.57 | 1.19 | 1.94 | -2.83 | -2.1 | 2.24 | 2.48 | 8.02 | 6.71 | 1.63
Fc1ccc(-c2nn3ncccc3c2-c2ccnc(Nc3ccc4c(c3)OCCO4)n2)cc1 | 12.4 | 37.2 | 82.5 | 59.5 | 82.1 | 88.3 | 98.4 | 63.6 | 89.5 | 15.3 | 63.8 | 45.5 | 88.1 | 2.48 | 14.4 | 7.69 | 18.2 | 17.1 | 55.5 | 34.3
CCCN(CCS(C)(=O)=O)Cc1ccc(-c2ccc3ncnc(Nc4ccc(OCc5cccc(F)c5)c(Cl)c4)c3c2)o1 | 5.5 | 1.06 | 1.68 | 77.6 | 78.4 | 53.4 | 95 | 53 | 88.2 | 2.23 | 8.75 | -1 | 3.75 | -2.13 | -0.4 | 2.56 | 2.25 | 5.97 | 5.71 | 4.71
